PubChem BioAssay AID463173 (ICCB-Longwood Screening Facility, Harvard Medical School, 2010)
Hit rate of the full screen: of about 52,000 compounds, about 4,300 (8.3%) were called active. Rule as the data show it: active = survival mostly below about 52% (no sharp cut-off); inactive = mostly above about 56%. What follows is part of a selection rich in actives, with near analogues and random picks from the rest.

These compounds were tested on DeltatarO mutant (assay: growth inhibition of S. aureus wild type versus tarO mutant, primary screen, teichoic acid synthesis inhibitors, RN4220, OD600 (AID 463173)). Conditions: OD600, 18 h, active compounds read low, screened at 18.75 µg/mL (by protocol).

Row | SMILES | survival
1 | CC(C)(C)OC(=O)N1CCC(c2c(C(=O)Nc3cccc(C(F)(F)F)c3)cnn2-c2ccc(F)cc2F)CC1 | 61% (inactive)
2 | Cc1c(C(=O)NCCc2ccccc2)cccc1-n1cnc2cccnc21 | 75% (inactive)
3 | COc1ccc(-c2noc(-c3ccc(NC4CCCC4)c([N+](=O)[O-])c3)n2)cc1OC | 55% (inactive)
4 | C(#Cc1ccccc1)CN1CCCCC1 | 107% (inactive)
5 | COc1cc(C(=O)NCCc2sc(-c3ccc(C)cc3)nc2C)cc(OC)c1OC | 80% (inactive)
6 | c1ccc(Cc2[nH]nc3ccccc23)cc1 | 89% (inactive)
7 | CCC(C)Nc1ncnc2c1cnn2-c1ccc(F)cc1 (stereo unspecified) | 72% (inactive)
8 | Cn1c(=O)c2c(nc(NCc3ccccc3)n2Cc2ccccc2Cl)n(C)c1=O | 58% (inactive)
9 | CC1=C(C(=O)Nc2cccc(C)c2C)C2(CCCCC2)OC1=O | 89% (inactive)
10 | CC(=O)c1cccc(NC(=O)c2cc3nc(-c4ccc(Br)cc4)cc(C(F)(F)F)n3n2)c1 | 49% (inactive)
11 | CCCOc1cccc(C2c3c(oc4ccc(F)cc4c3=O)C(=O)N2CCc2ccc(OC)cc2)c1 (stereo unspecified) | 92% (inactive)
12 | CCCn1c2ccccc2c2cnn(CC(=O)N3CCN(c4ccccc4F)CC3)c(=O)c21 | -4% (active)
13 | CC(C)(C)c1cc(C(C)(C)C)c2oc(=O)c(-c3nc4ccccc4[nH]3)cc2c1 | 69% (inactive)
14 | Cc1ccc(N2C(=O)CSC23C(=O)N(CC(=O)NCCc2ccccc2)c2ccccc23)cc1C (stereo unspecified) | 95% (inactive)
15 | COc1ccc(C)cc1NCc1nnc2n1CCCCC2 | 20% (active)
16 | CN1CCC(OC(=O)COc2ccc(F)cc2)CC1 | 79% (inactive)
17 | COc1cc([N+](=O)[O-])ccc1NC(=O)N1CCC2(CC1)Nc1ccccc1-n1cccc12 | 37% (active)
18 | Cc1cccc(C)c1OCC(=O)N1CCC(c2nc3ccccc3o2)CC1 | 86% (inactive)
19 | COc1ccc(S(=O)(=O)n2nc(C)c(S(=O)(=O)N3CCCCCC3)c2C)cc1C | 81% (inactive)
20 | Cc1cccc2nc(-c3cccc(NS(=O)(=O)c4ccccc4)c3)cn12 | 35% (active)
21 | COc1ccc(NC(=O)c2ccco2)cc1NC(=O)c1ccccc1[N+](=O)[O-] | 49% (inactive)
22 | CCc1ccc(-c2nn(CC(=O)NC3CCCCC3)c3c2cnc2ccc(F)cc23)cc1 | 72% (inactive)
23 | Cc1cccc(C(=O)Nc2c(-c3ccc(F)cc3)nc3ccccn23)c1 | 91% (inactive)
24 | Cc1cccc(OCCCC(=O)Nc2sc3c(c2C(N)=O)CCC(C)C3)c1 (stereo unspecified) | 73% (inactive)
25 | C=Cc1ccc(CSc2nnc(C)n3c2cc2occc23)cc1 | 42% (active)
26 | CCCS(=O)(=O)c1c(Nc2ccccc2C)sc(C(=O)c2ccccc2)c1N | 28% (active)
